Assay outcomes from PubChem.
Compounds with a hit are over-represented: about 17% of the library has one in this group of screens.
TGFb inhibitor = blocks TGF-b signaling | Potency, µM (series often up to 46.1 µM), inactives show at the top dose activity, negative = inhibition, usual class: inhibitors | actives 1.2% (n = 410,000) | HepG2 CAGA-GFP TGF-b/SMAD3 reporter, GFP fluorescence, 18 h; TGF-beta stimulated, 500 pg/mL final; further: on the % scale 0 is the no-effect control and ±100 the full control effect; nearly all actives have a fitted effect of over 65% in size
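Cell-based qHTS in HEPG2 carrying a CAGA-GFP Smad reporter; compounds added before 500 pg/mL final TGF-beta, 18 h incubation at 37 degrees C, GFP fluorescence quantified per cell by imaging cytometry.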
DT40 TDP1 no CPT = qHTS for Inhibitors of human tyrosyl-DNA phosphodiesterase 1 (TDP1): qHTS in cells in absence of CPT. Potency, µM (top dose mostly 46.2 µM), without a hit: at the top dose activity change, negative = growth inhibition, most hits filed as inhibitors. DT40 Tdp1-/- hTDP1 cells, no CPT, ATP luminescence, 48 h. actives 15% (n = 420,000); further: on the % scale 0 is the no-effect control and ±100 the full control effect; nearly all actives have a fitted effect of over 55% in size
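Growth of hTDP1-complemented DT40 Tdp1-knockout cells is measured by ATP luminescence after at least 48 hr compound exposure at 37 °C, with DMSO substituting for the 20 nM CPT used in the parallel screen.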
TDP1 cell CPT = DT40-hTDP1 cell growth loss with CPT. Potency, µM (top dose mostly 46.2 µM), without a hit: at the highest dose activity change, negative = growth inhibition, usual class: inhibitors. AID 686979. actives 12% (n = 420,000). chicken DT40 Tdp1-/-;hTDP1 cells + 20 nM CPT, ATP luminescence, 48 h; further: on the % scale 0 is the no-effect control and ±100 the full control effect; nearly all actives have a fitted effect of over 55% in size
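Chicken DT40 Tdp1-/- cells complemented with human TDP1, 400 cells/well, exposed to compounds plus 20 nM camptothecin for at least 48 h at 37 C; viability read as ATP content by CellTiter-Glo luminescence.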
HT1080 IDH1KD tx = toxicity to HT-1080 IDH1 knockdown cells (counter line); Potency, µM (top dose mostly 46.1 µM), for the others: at the highest dose activity, negative = toxicity, most hits filed as cytotoxic; actives 2% (n = 360,000); HT-1080 IDH1 knockdown viability, ATP luminescence, 48 h;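 further: 0% = DMSO wells and -100% = cell-free medium wells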
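In this qHTS, HT-1080 cells depleted of IDH1 are exposed for 48 h at 37 °C to compound titrations. Toxicity is scored from CellTiter-Glo luminescence, with DMSO as full viability and medium alone as none.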
HepG2 tox = HepG2 cytotoxicity, counter-screen for TGF-b inhibitors | Potency, µM (top dose mostly 46.1 µM), without a hit: top-dose activity change, negative = cytotoxicity, hits mostly cytotoxic | HepG2 CAGA-GFP viability, ATP luminescence, 18 h | actives 0.76% (n = 410,000)
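CellTiter-Glo luminescence gave cytotoxicity after 18 hours at 37 degrees C. The cells were HepG2 CAGA-GFP in 1% FBS DMEM, stimulated with 500 pg/mL TGF-beta after compound addition. %Activity was normalised to no-cell wells (complete cell-killing) and DMSO (no toxicity), and curves were fitted and classified.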
HT1080-NT tox = kills 2HG-producing HT-1080-NT fibrosarcoma cells. HT-1080-NT fibrosarcoma viability, CellTiter-Glo ATP luminescence, 48 h. Potency, µM (top dose mostly 46.1 µM), inactives show at the highest dose activity, negative = less viability, most hits filed as cytotoxic. actives 1.6% (n = 360,000);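 further: NT is the 2HG producing partner of a matched IDH1 knockdown line; 0% = DMSO-treated cells and -100% = media-only wells without cells; nearly all actives have a fitted effect of over 55% in size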
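Luminescent CellTiter-Glo readout after 48 hours of compound exposure at 37 degrees C defined viability of HT-1080-NT cells. Activity was normalized to DMSO wells and cell-free media wells; concentration-response curves were fitted and assigned curve classes.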
An asterisk follows results filed as active; ? = inconclusive; nt = not tested or not shown; ! = repeats disagree. The call rests on the fitted dose curve; in most records, active means well fitted curve in the direction sought with a large enough effect; inconclusive means small, poorly fitted or top-dose-only effect, or another doubt; inactive means no such curve, though single readings can be large; an effect the other way counts as inactive or inconclusive. Potency means the concentration at half of the fitted maximal effect.

SMILES	TGFb inhibitor	DT40 TDP1 no CPT	TDP1 cell CPT	HT1080 IDH1KD tx	HepG2 tox	HT1080-NT tox
COc1ccc(/C=C2\SC(=S)N(CCC(=O)Nc3ccc(O)cc3)C2=O)cc1	0.0%	-4.3%	-1.1%	-0.1%	2.5%	?
COc1ccc(C(O)(CCN2CCCCC2)C2CCCCC2)cc1 (stereo unspecified)	2.5%	20.6µM*	?	-8.5%	-22.1%	-18.7%
COc1ccc(Cl)cc1NC(=O)Cn1nnc2sc3c(c2c1=O)CCC(C(C)(C)C)C3 (stereo unspecified)	-1.6%	?	?	nt	7.0%	nt
CN(C)S(=O)(=O)c1cccc(NC(=O)COC(=O)c2cc(-c3cccc(Br)c3)nc3ccccc23)c1	?	?	?	-2.5%	-13.3%	-3.0%
CCC(Cn1nnc2ccccc2c1=O)NC(=O)Nc1cc(C)cc(C)c1 (stereo unspecified)	?	?	-21.5%	nt	-13.8%	nt
COC(=O)c1ccc(C(=O)OC)c(NC(=O)N2CC3CCCN3c3ccccc32)c1 (stereo unspecified)	-12.8%	?	?	nt	0.3%	nt
COc1cc(C2c3cc4c(cc3OC(Nc3ccc(C(=O)O)cc3)C2C)OCO4)cc(OC)c1OC (stereo unspecified)	?	1.16µM*	1.3µM*	?	-9.3%	0.517µM*
Cc1cccc(NC(c2cccc(Cl)c2)c2ccc3cccnc3c2O)n1 (stereo unspecified)	?	5.17µM*	5.17µM*	nt	-6.5%	nt
Cc1nn(-c2ccccc2)nc1C(=O)Nc1nnc(C(F)(F)F)s1	?	?	?	-3.6%	-16.3%	-23.6%
COc1ccccc1NC(=O)c1cc(S(=O)(=O)N2CCCCCC2)ccc1F	-10.5%	?	?	-4.6%	-4.5%	-6.1%
CCN(Cc1nc2ccccc2c(=O)[nH]1)C(=O)c1cccc(NC(=O)c2cccs2)c1	?	?	11.6µM*	-15.0%	-42.7%	-1.6%
CCCCNC(=O)C1(C)CCN1C(=O)Cc1cccc2ccccc12 (stereo unspecified)	19.3%	?	?	6.7%	21.8%	18.8%
COc1ccc(C(=O)/C=C/c2ccc(N3CCCCC3)c([N+](=O)[O-])c2)cc1	?	?	?	2.6%	-1.8%	-1.8%
O=C(Nc1cc(-c2nc3cc(Cl)ccc3o2)ccc1Cl)c1cc([N+](=O)[O-])ccc1N1CCOCC1	?	-8.1%	4.8%	nt	8.4%	nt
CCCC(=O)N1CCCC(c2cc(C(=O)Nc3ccc4c(c3)OCO4)no2)C1 (stereo unspecified)	6.6%	4.8%	-29.2%	-9.3%	-17.6%	14.8%
CCOC(=O)C1(Cc2cccc(OC)c2)CCN(C/C=C/c2ccccc2)CC1	?	18.4µM*	16.4µM*	-28.1%	-44.7%	-13.3%
O=S(=O)(NCC(Nc1ccc(Cl)cc1)c1ccccc1)c1ccccc1 (stereo unspecified)	?	16.4µM*	?	?	15.8µM*!	?
O=c1c2cc(N3CCOCC3)ccc2[nH]c(=S)n1Cc1cccc(Cl)c1	-3.5%	?	20.6µM*	?	-1.4%	?
COc1ccc(/C=C/C(=O)OCC(=O)NCCC2=CCCCC2)cc1OC	-27.6%	16.4µM*	?	-4.9%	-25.6%	-14.8%
CCOC(=O)c1cc2c(=O)n3ccccc3nc2n(Cc2ccco2)c1=NC(=O)c1c(F)cccc1Cl	?	20.6µM*	?	nt	6.0%	nt
COc1ccc(NC(=O)C2(C)CCN2Cc2ccc(SC)cc2)cc1OC (stereo unspecified)	-14.5%	?	16.4µM*	-7.6%	-1.4%	-12.0%
Cc1cc(C)c(-c2csc(NC(=O)C3=COCCO3)n2)cc1C	-10.3%	20.6µM*	23.1µM*	-12.1%	-8.4%	-3.0%
Cc1ccc(S(=O)(=O)N2CCC(=O)N([C@H](COC(=O)Nc3ccccc3)Cc3ccccc3)CC2)cc1	nt	18.4µM*	?	3.4%	nt	-10.6%
C[C@H](NC(=O)c1nc[nH]c1C(=O)NCc1ccc(CNC(=O)OC(C)(C)C)cc1)C(=O)OCc1ccccc1	?	16.4µM*	20.6µM*	0.2%	-41.0%	-9.4%
Cc1c(CCC(=O)O)c(=O)n2c([nH]c3ccccc32)c1C#N	1.3%	0.1%	5.6%	-0.3%	7.7%	7.8%
SMILES	TGFb inhibitor	DT40 TDP1 no CPT	TDP1 cell CPT	HT1080 IDH1KD tx	HepG2 tox	HT1080-NT tox
CCOc1ccc2nc(NC(=S)NCc3ccccc3)sc2c1	-6.3%	?	?	3.98µM*	-27.6%	?
CC(OC(=O)c1ccc(NC(=O)CC#N)cc1)C(=O)NC(c1ccccc1)c1ccccc1 (stereo unspecified)	1.0%	-29.8%	-22.2%	21.3%	8.2%	1.5%
Cc1ccc(C)c(S(=O)(=O)N2CCN(C(=O)c3sccc3C)CC2)c1	-0.3%	?	-21.4%	6.3%	0.3%	6.8%
COc1ccc(C=CC(=O)c2cc(O)ccc2O)cc1	-2.9%	?	?	18.4µM*	-4.4%	16.4µM*
O=C(NCC(=O)N1CCN(S(=O)(=O)c2ccccc2C(F)(F)F)CC1)c1sc2ccccc2c1Cl	0.0%	11.6µM*	?	6.8%	-2.8%	1.2%
O=C(COC(=O)c1ccc(O)cc1)NC1CCCCCCC1	-3.2%	?	-13.9%	1.2%	-9.7%	-3.8%
c1ccc(CC[n+]2ccncc2)cc1	-3.6%	-91.6%	-17.4%	nt	-21.3%	nt
Cc1cc(C)cc(NC(=O)Nc2ccc(NC(=O)c3ccccc3O)cc2)c1	?	20.6µM*	?	-28.5%	-48.5%	?
CCOC(=O)c1cc(-c2ccccc2)n(-c2cccc(C(=O)N(CC)c3ccccc3)c2)c1C	?	18.4µM*	14.6µM*	nt	-8.4%	nt
CCOC(=O)C(=O)c1c(C)cc2ccccn12	-3.3%	8.2%	-14.3%	18.5%	0.3%	18.5%
O=C(Nc1ccc(F)cc1)C(c1ccccc1OC(F)(F)F)N1CCN(c2cccc(C(F)(F)F)n2)CC1 (stereo unspecified)	nt	?	?	-23.3%	nt	-14.4%
CCOc1ccc(NCc2cccn2-c2nnc(N3CCC(C(=O)NCCCN4CCCCC4CC)CC3)s2)cc1 (stereo unspecified)	-19.7%	?	?	-19.2%	14.1µM*	-23.6%
N#C/C(=N\Nc1ccc(S(=O)(=O)N2CCOCC2)cc1)C(N)=S	-21.6%	?	?	-14.7%	-9.6%	-20.7%
CCc1ccc2oc(C(=O)NCC(c3ccc(OC)cc3)N3CCCCC3)c(C)c2c1 (stereo unspecified)	8.7%	16.4µM*	23.1µM*	4.1%	1.9%	7.9%
Cc1ccc(OC(=O)c2cccc([N+](=O)[O-])c2)c(-n2nc3ccccc3n2)c1	-14.7%	-29.3%	-14.5%	-8.3%	-25.0%	1.3%
CCOC(=O)C1(C(N)=O)OC1(c1ccc(Cl)cc1)c1ccccc1Cl (stereo unspecified)	-2.2%	-16.3%	3.4%	0.7%	-19.7%	-1.6%
